Measurements reported in PubChem BioAssay (Tox21).
Records with an inconclusive call do not appear. Entries that show only a call come without a potency. Calls of active or inactive are those of the source. Unless noted, calls come from the whole dose curve; as a rule, active = well fitted curve in the direction sought with a large enough effect in the repeat runs; inconclusive = weak or mixed curves; inactive = no such curve, though single readings can be large; an effect the other way counts as inactive or inconclusive.

How the values were obtained:
[1] = A CellTox Green Cytotoxicity Assay to monitor cytotoxicity in HepG2 cells - 0 hour (AID 1224882); note: nearly all actives have a fitted effect of over 35% in size; note: potency is the fitted concentration of half-maximal effect
Outline: (§1)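 Nonlytic assay: viable cells exclude the dye, so fluorescence scales with cell death. HepG2 at 600 cells/well, compounds added after 5 h, signal read across 40 h.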

[2] = A CellTox Green Cytotoxicity Assay to monitor cytotoxicity in HepG2 cells - 32 hour (AID 1224883); note: nearly all actives have a fitted effect of over 50% in size; note: potency is the fitted concentration of half-maximal effect
Outline: as §1

[3] = A CellTox Green Cytotoxicity Assay to monitor cytotoxicity in HEK293 cells - 8 hour (AID 1224884); note: nearly all actives have a fitted effect of over 35% in size; note: potency is the fitted concentration of half-maximal effect
Outline: (§2)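 Seeding of HEK293 cells together with cytotoxicity dye preceded a 5 h incubation at 37 C/5% CO2. Test compounds in DMSO were then added and fluorescence monitored across 40 h.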

[4] = qHTS RealTime-Glo MT Cell Viability Assay in HepG2 cells - 16 hour (AID 1224885); note: nearly all actives have a fitted effect of over 50% in size
Outline: (§3)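 Real-time, nonlytic viability: 600 HepG2 cells/well mixed with NanoLuc enzyme plus prosubstrate; 5 h settle, compound (DMSO) added by pintool; luminescence monitored over 40 h at 37 C.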

[5] = qHTS RealTime-Glo MT Cell Viability Assay in HEK293 cells - 24 hour (AID 1224886); note: top concentration of the series differs between compounds; nearly all actives have a fitted effect of over 50% in size
Outline: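 Cells + reagent dispensed (600 cells/well, HEK293) → 5 h at 37 C/5% CO2 → 23 nL compound in DMSO pinned → 40 h at 37 C → luminescence read at 0, 8, 16, 24, 32, 40 h.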

[6] = qHTS RealTime-Glo MT Cell Viability Assay in HEK293 cells - 8 hour (AID 1224887); note: top concentration of the series differs between compounds; nearly all actives have a fitted effect of over 50% in size
Outline: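 Tox21 screen in HEK293 using RealTime-Glo MT chemistry, with cells and reagent co-dispensed. Luminescence proportional to viable cell number was captured at intervals during 40 h compound exposure at 37 C.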

[7] = A CellTox Green Cytotoxicity Assay to monitor cytotoxicity in HEK293 cells - 16 hour (AID 1224888); note: nearly all actives have a fitted effect of over 35% in size; note: potency is the fitted concentration of half-maximal effect
Outline: as §2

[8] = qHTS RealTime-Glo MT Cell Viability Assay in HepG2 cells - 0 hour (AID 1224889); note: nearly all actives have a fitted effect of over 50% in size
Outline: as §3

[9] = A CellTox Green Cytotoxicity Assay to monitor cytotoxicity in HepG2 cells - 8 hour (AID 1224890); note: nearly all actives have a fitted effect of over 45% in size; note: potency is the fitted concentration of half-maximal effect
Outline: as §1

[10] = qHTS assay to identify small molecule antagonists of the estrogen receptor alpha (ER-alpha) signaling pathway using the BG1 cell line in the presence of 0.1 nM 17-beta-estradiol - cell viability counter screen (AID 1259241); note: nearly all actives have a fitted effect of over 40% in size
Outline: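 Cytotoxicity counter-screen: live-cell protease activity measured by fluorescence (30 min reagent step) in the same wells. Cells were VM7Luc4E2 with endogenous ER-alpha and ERE-driven luciferase, treated 22 hr at 37C alongside 0.1 nM 17beta-estradiol final.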

[11] = qHTS assay to identify small molecule antagonists of the androgen receptor (AR) signaling pathway using the MDA cell line in the presence of 0.5 nM R1881 - cell viability counter screen (AID 1259242); note: nearly all actives have a fitted effect of over 45% in size
Outline: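 R1881 at 0.5 nM final stimulated MDA-kb2 cells during 16 hr compound treatment at 37C. Cytotoxicity read: CellTiter-Fluor fluorescence after 30 min.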

[12] = molecular target: Androgen receptor (Homo sapiens) (UniProt P10275); experiment: qHTS assay to identify small molecule antagonists of the androgen receptor (AR) signaling pathway using the MDA cell line in the presence of 0.5 nM R1881 (AID 1259243); note: nearly all actives have a fitted effect of over 50% in size
Outline: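 We exposed MDA-kb2 cells to compounds under 0.5 nM R1881 stimulation for 16 hr at 37C and quantified MMTV-driven luciferase by luminescence.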

[13] = molecular target: Estrogen receptor (Homo sapiens) (UniProt P03372); experiment: qHTS assay to identify small molecule antagonists of the estrogen receptor alpha (ER-alpha) signaling pathway using the BG1 cell line in the presence of 0.1 nM 17-beta-estradiol (AID 1259244); note: nearly all actives have a fitted effect of over 50% in size
Outline: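 VM7Luc4E2; 4xERE-luciferase; 0.1 nM E2 final; 22 h co-incubation, 37C; ONE-Glo luminescence after 30 min at room temperature.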

[14] = qHTS assay to identify small molecule HDAC inhibitors (AID 1259364); note: potency is the fitted concentration of half-maximal effect;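 note: wild-type HCT-116 cells with endogenous class I/II HDAC activity; nearly all actives have a fitted effect of over 45% in size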
Outline: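 Relative class I and II HDAC activity is taken from the luminogenic signal in HCT-116 cells, with compound exposure 2 hr and reagent development 30 min at room temperature.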

[15] = qHTS assay to identify small molecule HDAC inhibitors - cell viability counter screen (AID 1259365)
Outline: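 CellTiter-Glo luminescence (30 min, room temperature) reported viability after a 2 h compound exposure at 37 C. Cells: wild-type HCT-116, 1,500 per well, seeded the night before.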

[16] = qHTS assay to identify small molecule agonists of the sonic hedgehog signaling (Shh) pathway - cell viability counter screen (AID 1259366); note: nearly all actives have a fitted effect of over 50% in size
Outline: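 Cytotoxicity counter screen: CellTiter-Fluor reagent added after 23 h compound exposure, then 1 h at 37C and fluorescence read. Cells were 3T3 Gli1-Luc, seeded 2,000 per well and dosed 4 h post-plating.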

[17] = qHTS assay to identify small molecule antagonists of the sonic hedgehog signaling (Shh) pathway - cell viability counter screen (AID 1259367); note: nearly all actives have a fitted effect of over 55% in size
Outline: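 NIH/3T3-derived Gli1-Luc reporter cells, 2,000/well, plated 4 hr before compound addition, then stimulated with conditioned medium for 24 hr at 37C. Viability measured in the same wells by CellTiter-Fluor fluorescence, reagent added at 23 hr for 1 hr.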

[18] = qHTS assay to identify small molecule agonists of the sonic hedgehog signaling (Shh) pathway (AID 1259368; calls by dose curve;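 note: NIH/3T3-derived 3T3Gli1-Luc cells carrying a stable Gli1-driven firefly luciferase reporter; series mostly up to about 92 µM; nearly all actives have a fitted effect of over 15% in size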)
Outline: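 Mouse fibroblast (NIH/3T3) reporter cells with stably integrated Gli1-Luc were treated 24 hr with compound; firefly luciferase luminescence served as the read-out.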

[19] = qHTS assay to identify small molecule antagonists of the sonic hedgehog signaling (Shh) pathway (AID 1259369; calls by dose curve; note: nearly all actives have a fitted effect of over 45% in size)
Outline: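 Conditioned medium drives Shh signalling in 3T3Gli1-Luc cells; compounds in DMSO co-applied, 24hr at 37 C, then luciferase luminescence.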

[20] = qHTS assay to identify small molecule phospholipidosis (PLD) inducers (AID 1259344; active = well fitted curve in the direction sought with a large enough effect; an effect the other way counts as inactive or inconclusive)
Outline: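 HepG2 cells, 900/well, treated with compound plus LipidTOX Red for 24 h at 37 C; amiodarone positive and DMSO negative controls. Fixed with paraformaldehyde/Hoechst, then high-content imaging scored LipidTOX pit count and integrated intensity per well and per cell.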

Sequence of Estrogen receptor (Homo sapiens) (P03372 whole entry, looked up): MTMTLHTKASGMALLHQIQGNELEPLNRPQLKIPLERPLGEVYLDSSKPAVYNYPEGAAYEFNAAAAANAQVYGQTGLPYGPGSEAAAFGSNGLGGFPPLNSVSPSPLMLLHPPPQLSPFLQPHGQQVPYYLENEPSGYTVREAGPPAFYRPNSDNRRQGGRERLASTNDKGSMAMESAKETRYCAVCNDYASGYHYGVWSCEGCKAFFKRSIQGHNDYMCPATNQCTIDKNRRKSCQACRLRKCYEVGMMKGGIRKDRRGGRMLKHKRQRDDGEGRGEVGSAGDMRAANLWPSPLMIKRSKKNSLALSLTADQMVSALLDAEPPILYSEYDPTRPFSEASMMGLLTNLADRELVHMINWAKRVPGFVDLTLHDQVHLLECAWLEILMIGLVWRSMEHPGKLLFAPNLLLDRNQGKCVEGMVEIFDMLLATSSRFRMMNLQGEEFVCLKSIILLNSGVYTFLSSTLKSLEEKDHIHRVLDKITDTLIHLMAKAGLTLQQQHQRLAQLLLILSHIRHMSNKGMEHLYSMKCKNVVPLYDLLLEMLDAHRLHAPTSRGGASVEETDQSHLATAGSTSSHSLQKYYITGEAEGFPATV
Sequence of Androgen receptor (Homo sapiens) (P10275 whole entry, looked up): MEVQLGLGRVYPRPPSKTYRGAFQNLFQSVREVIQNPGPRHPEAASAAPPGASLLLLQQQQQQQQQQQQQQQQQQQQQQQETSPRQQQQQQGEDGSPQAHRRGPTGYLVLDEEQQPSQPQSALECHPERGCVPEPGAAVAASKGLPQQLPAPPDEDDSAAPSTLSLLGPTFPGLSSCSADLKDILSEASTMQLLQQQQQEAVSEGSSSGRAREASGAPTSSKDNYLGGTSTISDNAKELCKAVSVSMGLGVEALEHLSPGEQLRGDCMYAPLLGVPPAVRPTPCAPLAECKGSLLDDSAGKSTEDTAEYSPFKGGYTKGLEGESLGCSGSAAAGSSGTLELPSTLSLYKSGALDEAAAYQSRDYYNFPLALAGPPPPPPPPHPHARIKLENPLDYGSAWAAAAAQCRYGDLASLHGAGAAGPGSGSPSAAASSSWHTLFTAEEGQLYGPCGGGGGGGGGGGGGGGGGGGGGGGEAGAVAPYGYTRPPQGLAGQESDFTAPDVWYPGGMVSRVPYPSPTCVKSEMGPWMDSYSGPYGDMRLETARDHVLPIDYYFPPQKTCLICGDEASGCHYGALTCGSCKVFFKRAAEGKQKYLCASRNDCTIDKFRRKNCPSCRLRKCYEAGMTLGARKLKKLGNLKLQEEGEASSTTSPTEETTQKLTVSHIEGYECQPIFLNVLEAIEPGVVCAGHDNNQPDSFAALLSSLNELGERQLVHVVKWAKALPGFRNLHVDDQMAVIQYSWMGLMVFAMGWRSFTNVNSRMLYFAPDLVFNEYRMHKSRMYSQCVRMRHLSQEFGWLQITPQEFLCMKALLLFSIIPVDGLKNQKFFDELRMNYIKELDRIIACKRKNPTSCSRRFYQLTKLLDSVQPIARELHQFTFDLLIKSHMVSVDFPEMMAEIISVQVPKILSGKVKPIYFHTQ

Row | SMILES | Potency [1] | Potency [2] | Potency [3] | Potency [4] | Potency [5] | Potency [6] | Potency [7] | Potency [8] | Potency [9] | Potency [10] | Potency [11] | Potency [12] | Potency [13] | Potency [14] | Potency [15] | Potency [16] | Potency [17] | Potency [18] | Potency [19] | Potency [20]
1 | CCCCOCCOC(=O)c1cccnc1 | inactive | inactive | inactive | inactive | inactive | inactive | inactive | inactive | inactive | inactive | inactive | inactive | inactive | inactive | inactive | inactive | inactive | inactive | inactive | 
2 | O=C(c1ccccc1)C1CCC1 | 38.9 µM (active) | 38.9 µM (active) | 38.9 µM (active) | inactive | inactive | inactive | 27.5 µM (active) | inactive | 38.9 µM (active) | inactive | inactive |  | inactive | inactive |  | inactive | inactive | inactive | inactive | 
3 | CC(CO)(CO)C(=O)O | inactive | inactive | inactive | inactive | inactive | inactive | inactive | inactive | inactive | inactive | inactive |  | inactive | inactive | inactive | inactive | inactive |  | inactive | 
4 | CCN(CC)CCNC(=O)c1cc(Cl)c(N)cc1OC | inactive | inactive | inactive | inactive | inactive | inactive | inactive | inactive | inactive | inactive | inactive |  | inactive | inactive | inactive | inactive | inactive | inactive | inactive | inactive
5 | [Cl][Nd]([Cl])[Cl] | inactive | inactive | inactive | inactive | inactive | inactive | inactive | inactive | inactive | inactive | inactive |  | inactive | inactive | inactive |  |  | inactive | inactive | 
6 | O=C(O)CCC(=O)c1ccc(-c2ccccc2)cc1 | inactive | inactive | inactive | inactive | inactive | inactive | inactive | inactive | inactive | inactive | inactive | inactive |  | 13.3 µM (active) | inactive | inactive | inactive | inactive | inactive | inactive
7 | CCN(CC)c1cccc(O)c1 | inactive | inactive | inactive | inactive | inactive | inactive | inactive | inactive | inactive | inactive | inactive |  | inactive | inactive |  | inactive | inactive |  | inactive | 
8 | CC(C)(O)CCc1ccccc1 | inactive | inactive | inactive | inactive | inactive | inactive | inactive | inactive | inactive | inactive | inactive |  | inactive | inactive | inactive | inactive | inactive | inactive | inactive | 
9 | O=C(O)CNC(=O)c1ccccc1I | inactive | inactive | inactive | inactive | inactive | inactive | inactive | inactive | inactive | inactive | inactive |  | inactive | inactive | inactive | inactive | inactive | inactive | inactive | inactive
10 | CCOc1ncc(F)c(=O)[nH]1 | inactive | inactive | inactive | inactive | inactive | inactive | inactive | inactive | inactive | inactive | inactive |  | inactive | inactive | inactive | inactive | inactive | inactive | inactive | 
11 | CC(CCc1ccc(O)cc1)NCCc1ccc(O)c(O)c1 (stereo not given) | inactive | inactive | inactive | inactive | inactive | inactive | inactive | inactive | inactive | inactive | inactive |  | inactive | inactive | inactive | inactive | inactive | inactive | inactive | inactive
12 | CC(=O)c1ccc[nH]1 | inactive | inactive | inactive | inactive | inactive | inactive | inactive | inactive | inactive | inactive | inactive | inactive | inactive | inactive | inactive | inactive | inactive | inactive | inactive | 
13 | CCOC(=O)c1ccc(NC(=O)CN2CCCCC2)cc1 | inactive | inactive | inactive | inactive | inactive | inactive | inactive | inactive | inactive | inactive | inactive | inactive | inactive | inactive |  | inactive | inactive | inactive | inactive | inactive
14 | C=CC(=O)NC(C)C | inactive | inactive | inactive | inactive | inactive | inactive | inactive | inactive | inactive | inactive | inactive |  | inactive | inactive |  | inactive | inactive | inactive | inactive | 
15 | CC(=O)NNC(C)=O | inactive | inactive | inactive | inactive | inactive | inactive | inactive | inactive | inactive | inactive | inactive |  | inactive | inactive | inactive | inactive | inactive | inactive | inactive | 
